Data taken from PubChem BioAssay (NCI).
The panel holds about 83,000 compounds, 20% with a hit somewhere; the sample as a whole holds those more often.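 Activity criterion: percent growth below 10, measured after cells in 96-well plates were exposed to a single compound concentration for 48 hours.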 A number with no mark means an inactive call. Activity calls are given as the source filed them.

What was measured:
Assay in all cases: NCI-60 one-dose screen, 48 h (100 = growth as untreated, 0 = no growth, -100 = all killed)
HT29 colon = settings: 10 µM unless noted
SNB-75 CNS = settings: 10 µM unless noted
SNB-19 CNS = settings: 10 µM unless noted
U251 CNS = settings: 10 µM unless noted
PC-3 prostate = settings: 10 µM unless noted
SK-MEL-5 melanoma = settings: 10 µM unless noted
UACC-62 melanoma = settings: 10 µM unless noted
SK-MEL-2 melanoma = settings: 10 µM unless noted
SN12C renal = settings: 10 µM unless noted
UO-31 renal = settings: 10 µM unless noted
TK-10 renal = settings: 10 µM unless noted
ACHN renal = settings: 10 µM unless noted
CAKI-1 renal = settings: 10 µM unless noted
A498 renal = settings: 10 µM unless noted
CCRF-CEM leukemia = settings: 10 µM unless noted
MOLT-4 leukemia = settings: 10 µM unless noted
SR leukemia = settings: 10 µM unless noted
LOX IMVI melanoma = settings: 10 µM unless noted
SK-MEL-28 melanoma = settings: 10 µM
EKVX NSCLC = settings: 10 µM unless noted

SMILES | growth (HT29 colon) | growth (SNB-75 CNS) | growth (SNB-19 CNS) [%] | growth (U251 CNS) | growth (PC-3 prostate) | growth (SK-MEL-5 melanoma) [%] | growth (UACC-62 melanoma) | growth (SK-MEL-2 melanoma) | growth (SN12C renal) | growth (UO-31 renal) | growth (TK-10 renal) | growth (ACHN renal) | growth (CAKI-1 renal) | growth (A498 renal) | growth (CCRF-CEM leukemia) | growth (MOLT-4 leukemia) | growth (SR leukemia) | growth (LOX IMVI melanoma) | growth (SK-MEL-28 melanoma) | growth (EKVX NSCLC)
O=C(Nc1ccccc1O)c1ccc(-c2ccc(Cl)cc2Cl)o1 | 53.9% | 78.1% | 89.2 | 81.1% | 71.7% | 85.9 | 105% | 96.3% | 89.8% | 74% | 102% | 102% | 78.7% | 86.4% | 75.1% | 65.6% | 48.7% |  |  | 
O=C(CCc1nnc2sc(Cc3ccccc3Cl)nn12)c1nc2ncccc2[nH]1 | 104% | 67.7% | 93.3 | 104% | 85.6% |  | 83.2% | 97.9% | 87.3% | 63.5% | 128% | 94.9% | 74.4% | 87.5% | 103% | 86.2% |  | 88% | 96.2% | 94.6%
Cn1c(=O)n(C)c2cc(CNCCNc3ccnc4cc(Cl)ccc34)ccc21 | 6.95% (active) | 69.6% | 89 | 51.5% | 64.2% | 72.3 | -46.8% (active) | 65.7% | 63.3% | 36.9% | 62.3% | 4.21% (active) | 66.2% | 72.3% | 58.5% | 61.1% | 3.33% (active) |  | -36.1% (active) | 
O=C(Nc1ccc(F)cc1F)c1cc(I)ccc1O | 76.6% | -2.44% (active) | 16.8 | 4.06% (active) | 5.01% (active) |  | 9.89% (active) | -15.8% (active) | 8.12% (active) | 2.51% (active) | 23.1% |  | -17.5% (active) | -33.2% (active) | 14.1% | 7.29% (active) |  | 13.4% | 23.8% | 55.8%
O=C(Nc1ccc(-c2nc3cc4ccccc4cc3[nH]2)cc1)c1cccc(Br)c1 | 12.4% | 66.2% | 36.2 | 25.9% | 51.1% |  | 39% | 49.4% | 44.6% | 13.1% | 51.8% | 35.1% | 18.2% | 68.5% | 77% | 85.4% | 76.4% | -6.26% (active) | 41.8% | 
O=C(NC1C(O)OC(CO)C(O)C1O)NS(=O)(=O)c1ccc(Cl)cc1 (stereo not drawn) | 93.2% | 94% | 101 | 103% | 94.5% |  | 94.8% | 101% | 98.1% | 77.1% | 110% | 102% | 94.4% | 95.2% | 99.1% | 102% | 100% | 101% | 105% | 109%
CC1=C(CC(=O)c2cccc([N+](=O)[O-])c2)C(=O)c2ccccc2C1=O | 106% | -84.6% (active) | 13 | -81% (active) | 42.8% |  | -50.8% (active) | -36.2% (active) | -36% (active) | -64.3% (active) | -43.1% (active) | 13.8% | -28.1% (active) | 68% | 4.59% (active) | 36.5% | -46.1% (active) | -51.9% (active) | -89.9% (active) | 
COc1cc([C@@H]2NC(=O)NC(C)=C2C(=O)Nc2nc(-c3ccc(Cl)cc3)cs2)ccc1O | 108% | 87.3% | 113 | 97.9% | 88.9% |  | 91.6% | 105% | 97.4% | 69% | 103% | 98.3% | 83% | 102% | 132% | 100% | 106% | 94.2% | 110% | 91.1%
COc1ccc(-c2c(-c3ccc(OC)c(O)c3)cnc3ncnn23)cc1 | 108% | 99.6% | 102 | 102% | 105% |  | 99% | 107% | 105% | 94.1% | 98% | 105% | 95.1% | 91.9% | 102% | 100% | 109% | 99.8% | 114% | 98.1%
Cn1nc(C(F)(F)F)c(-c2ccc(Cl)c(C(F)(F)F)c2)c1-c1ccc(OCc2ccc(Cl)cc2)cc1O | 20.4% | 47.7% | 19.2 | 0.822% (active) | 3.78% (active) |  | 19.7% | 1.95% (active) | 6.24% (active) | -6.34% (active) | 0.361% (active) | 5.21% (active) | 19.8% | 5.29% (active) | 9.89% (active) | 12.3% | 25.1% | 5.24% (active) | 31.2% | 12.8%
COc1ccc(N2C(=O)CC(c3cc(OC)c(OC)c(OC)c3)C3C2=NC(=O)N3C)cc1 (stereo not drawn) | 104% | 99.5% | 102 | 110% | 100% |  | 104% | 116% | 102% | 89.9% | 103% | 106% | 95.1% | 102% | 109% | 114% | 126% | 103% | 108% | 102%
O=c1oc2ccc(Br)cc2c(=O)n1-c1ccc(F)cc1F | 97.7% | -12.1% (active) | 12.5 | 7.07% (active) | 0.771% (active) |  | -0.768% (active) | -16.1% (active) | 6.17% (active) | 3.24% (active) | 11.6% | 4.95% (active) | -16.6% (active) | -39% (active) | 14.1% | 17.5% |  | 12.6% | 20.3% | 39%
CCOC(=O)c1c2c(n3cccc(Cl)c13)C(=O)c1ncccc1C2=O | 69.3% | 78.2% | 45.9 | 36% | 53% |  | 55.9% | 103% | 16.6% | 43.9% | 75.6% | 26.4% | 25.8% | 79.3% | 84.2% | 95.8% | 58.3% | 27.3% | 87.5% | 75.7%
O=C(Nc1ccc(Br)cc1F)c1cc(Cl)ccc1O | 15.6% | -34.7% (active) | 14 | -0.181% (active) | -5.33% (active) |  | -24.9% (active) | -25.8% (active) | -5.66% (active) | 9.99% (active) | 0.819% (active) | 0.275% (active) | -21.3% (active) | -70.2% (active) | 5.57% (active) | -28.1% (active) |  | 1.68% (active) | -6.77% (active) | 8.37% (active)
O=Cc1cc2ccccc2nc1Nc1nccs1 | 33.9% | 79.4% | 71.6 | 70.4% | 49.5% |  | 84.5% | 105% | 45.5% | 31.2% | 101% | 31.5% | 79.5% | 81.9% | 46.7% | 23.4% | 33.9% | 31.7% | 104% | 98.5%
CC(C)CCOc1ccc(-c2n[nH]c(C(F)(F)F)c2-c2cncc(C#N)c2)c(O)c1 | 48.9% | 30.1% | 13.1 | 2.85% (active) | 1.74% (active) |  | 17.5% | -13.8% (active) | 3.81% (active) | 3.89% (active) | 11.4% | 8.84% (active) | 9.47% (active) | -25.5% (active) | 6.67% (active) | 23% | 33.7% | 5.15% (active) | 33.7% | 3.52% (active)
COc1ccc(-c2cn[nH]c2-c2cc(OC)c(OC)c(OC)c2)cc1OCc1ccccc1 | 84.9% | 5.94% (active) | 41.1 | 12% | 22.4% |  | 21.8% | 2.98% (active) | 62.3% | 25.6% | 50.9% | 34.1% | 28.9% | -18.9% (active) | 47% | 64.5% | 27.5% | 21.5% | 48.5% | 33.5%
